Shown are actives, neighbours in structure and some others; about 3.5% of the full set was active somewhere.
FBW7 act = activators of human E3 ligase FBW7; AID 1259310; AlphaScreen FBW7–phospho-cyclin E peptide binding, activator screen; normalized activity (activation), % at 26.1 µM; Q969H0; 650,000 tested, 0.13% active; in the data active = normalized activity above about 1.9%;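 note: purified mutant Fbw7 with reduced substrate affinity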
TEAD-YAP block = TEAD-YAP interaction inhibition. HEK-TIYL cells, TEAD-Gal4/YAP UAS-luciferase luminescence. 640,000 tested, 1.4% active. inhibition, % at 9.12 µM. AID 1259422; in the data active = inhibition above about 32%;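 note: 0% = median of test compound wells and 100% = reference inhibitor wells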
GPR151 ag = activators of human GPR151; 650,000 tested, 1% active; AID 1508602; Q8TDV0; PathHunter beta-arrestin GPR151 cells, luminescence; activation, % at 11.2 µM; in the data active = activation above about 4.9%;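 note: 0% = median of compound wells and 100% = cells with positive control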
MITF inh = blocks human microphthalmia-associated transcription factor; inhibition, % at 2.6 µM; AlphaScreen MITF homodimerization, bead proximity signal; AID 1259374; 650,000 tested, 0.91% active; O75030; in the data active = inhibition above about 50%;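 note: 0% = vehicle wells with protein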
Target sequence (O75030 whole entry, looked up): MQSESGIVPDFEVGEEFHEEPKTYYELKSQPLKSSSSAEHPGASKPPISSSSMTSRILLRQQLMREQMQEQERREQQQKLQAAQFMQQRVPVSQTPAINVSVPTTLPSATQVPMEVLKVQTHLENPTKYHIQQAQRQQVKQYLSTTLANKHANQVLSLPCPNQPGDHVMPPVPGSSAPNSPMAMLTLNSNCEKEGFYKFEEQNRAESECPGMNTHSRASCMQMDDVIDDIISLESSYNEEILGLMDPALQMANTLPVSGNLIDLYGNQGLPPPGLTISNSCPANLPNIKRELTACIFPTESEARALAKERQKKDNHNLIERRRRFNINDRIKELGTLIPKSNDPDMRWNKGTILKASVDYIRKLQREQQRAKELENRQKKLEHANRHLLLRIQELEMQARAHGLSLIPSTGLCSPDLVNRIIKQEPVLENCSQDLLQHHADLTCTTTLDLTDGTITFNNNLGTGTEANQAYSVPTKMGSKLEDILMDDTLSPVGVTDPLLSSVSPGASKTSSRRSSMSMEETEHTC
GPR151 conf act = confirmation of human GPR151 activators | activation, % at 11.2 µM | shares compounds with GPR151 ag | AID 1508609 | GPR151 PathHunter beta-arrestin cells, luminescence, 90 min; % of EA-reagent control over plate median | 6,700 tested, under 10 active;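 active = mean percent activation across replicates above the confirmation screen cutoff of 4.91%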
GPR119 counter = counter-screen for GPR151 activators: effect on human GPR119 | GPR119 PathHunter beta-arrestin cells, luminescence, 90 min; 0 = compound-well median, 100 = enzyme-acceptor control | activation, % at 11.2 µM | shares compounds with GPR151 ag | 6,700 tested, 0.3% active;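 active = mean percent activation in the counterscreen above 29.09%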;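 note: counterscreen on off-target GPR119 to flag nonselective hits from the GPR151 activator screen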
Starred values were filed as active, the others as inactive; nt = no result given; ! = not active in a repeat.

SMILES	FBW7 act	TEAD-YAP block	GPR151 ag	MITF inh	GPR151 conf act	GPR119 counter
c1ccc2c(-c3nc(NC4CC4)c4ncn(C5CCCCC5)c4n3)csc2c1	0	-13	7.5*	-3	-1	-16
COc1ccc(S(=O)(=O)NCCSC(C)(C)C)c(Cl)c1Cl	0	-3	8.6*	8	2	8
Cc1cc(C)nc(SCC(=O)N2CCCCC2)n1	0	-2	7.5*	13	0	15
CCOC(=O)C1=C(C)NC(=O)NC1c1cn(-c2ccccc2)nc1-c1ccc(OC)c(OC)c1 (stereo unspecified)	0	11	2	6	nt	nt
CC(C)(C)C#C/C=N/n1nnc(-c2ccccc2)n1	0	-3	5.8*	8	-1	-4
CC(C)(C)c1ccc(NC(=O)COC(=O)c2ccc([N+](=O)[O-])s2)cc1	0	-10	6.1*	-5	-1	-6
CCCNc1nc(Nc2ncccn2)nc2c1ncn2-c1ccsc1	0	19	2	-3	nt	nt
O=[N+]([O-])C1C(c2ccccc2)=NOC1c1ccc(Br)cc1 (stereo unspecified)	1	-24	0	11	nt	nt
CC1=NCCN1S(=O)(=O)c1ccc(C)c(C)c1	0	1	4	1	nt	nt
COc1ccc(OC)c(NC(=O)CC(C)S(=O)(=O)c2cc3c(cc2C)NC(=O)CO3)c1 (stereo unspecified)	0	-7	5.1*	-6	0	-2
COc1ccc(CNC(=O)c2cc3c(=O)[nH]c4ccccc4c3n2C)c(OC)c1	0	-5	6.4*	12	-1	-11
Cc1ccc(CNC(=O)c2cc3c(=O)n4cccc(C)c4nc3n(C)c2=N)cc1	0	1	11*	6	0	0
CCCNC(=O)c1cccc(N2CCC(N3CCOCC3)CC2)n1	0	3	1	13	nt	nt
CCN1C(=O)C(O)(CC(=O)c2ccc(F)cc2)c2cc([N+](=O)[O-])ccc21 (stereo unspecified)	0	-9	1	11	nt	nt
CCCOC(=O)c1c(NC(=O)OC)sc2c1CCC(C)C2 (stereo unspecified)	1	-4	6.0*	13	-1	-8
O=C(c1ccc(Br)c(S(=O)(=O)N2CCCCC2)c1)N1CCCCC1	0	-10	11*	-11	2	14
COc1ccc(S(=O)(=O)CCC(=O)Nc2nc3ccc(C)cc3s2)cc1	0	-1	-1	16	nt	nt
CCc1cc(C)cc(OCC(O)CN2CCN(CC(O)COc3cc(C)cc(CC)c3)CC2)c1 (stereo unspecified)	0	3	0	17	nt	nt
COc1nn(C)cc1C(=O)NCC(=O)Nc1ccc2c(c1)Cc1ccccc1-2	0	4	9.5*	8	1	9
CCNc1nc(NCc2cccc(C(F)(F)F)c2)c2ncn(C3CCCCC3)c2n1	0	8	2	4	nt	nt
CCCCN1C(=O)c2cccc3c(N4CCCC4)ccc(c23)C1=O	0	-15	1	-7	nt	nt
O=C(c1ccc(Cn2nnc3ccccc3c2=O)cc1)N1CCc2ccccc2C1	0	2	0	-7	nt	nt
Cc1ccc(-c2c(C(=O)N3c4ccc(F)cc4CCC3C)oc(=O)c3ccccc23)cc1 (stereo unspecified)	0	-5	0	2	nt	nt
O=C(c1ccc(Cl)cc1)N1CCN(c2ccc([N+](=O)[O-])c(NCc3ccco3)c2)CC1	0	-7	6.0*	8	-1	-13
CCC(C)NC(=O)C1=CC(c2cccc(OC)c2)=NS(=O)(=O)N1C (stereo unspecified)	0	5	5.2*	-4	0	-8
CCOC(=O)C1=C(C)OC(N)=C(C#N)C1c1ccc(F)c(Br)c1 (stereo unspecified)	1	3	9.6*	27	0	9
Cc1nnc2sc(SCc3ccc([N+](=O)[O-])cc3)nn2c1=O	0	1	0	-5	nt	nt
Cc1nnc(SCC(=O)N2CCN(c3ccccc3)CC2)s1	0	1	6.4*	10	1	10
O=C1NN(c2ccc(F)cc2)C(=O)/C1=C\c1cccc(Cl)c1Cl	0	-4	5.4*	-13	2	3
